Reference: PubChem BioAssay
The source made the active and inactive calls. Unless noted, how the calls were made is not given here.

Tests used:
[1] = tested on: Wnt5a (protein binding on small-molecule microarray); experiment: small molecules binding Wnt5a protein – biophysical, small-molecule microarray, 635/667 nm fluorescence, primary screen (AID 1142); conditions: 635 nm fluorescence, higher = more signal;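 further: fluorescence read at 667 nm with signal to noise per printed feature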
[2] = ATP-based viability of Huh7 replicon cells – cell-based, CellTiter-Glo luminescence, basal, 48 h, cytotoxicity control for HCV replication inhibitor project, primary screen (AID 1143); conditions: higher = more signal, called active from +8 up or from −8 down;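 further: Huh7 hepatoma cells carrying a hepatitis C replication reporter with no stimulus; test concentration not given here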
[3] = Pseudomonas biofilm growth suppression – PAO1 strain, BacTiter-Glo luminescence, LB-PBS, primary screen (AID 1144); conditions: P. aeruginosa PAO1 biofilm, 12 h, higher = more signal
[4] = basal CRE-LacZ reporter activity in PC12 – cell-based, unstimulated, primary screen (AID 1145); conditions: no forskolin, luminescence, 4.5 h, higher = more signal, called active from +8 up or from −8 down
[5] = forskolin-driven CRE-LacZ activity in PC12 – cell-based, CRE-LacZ reporter, forskolin-stimulated, primary screen (AID 1146); conditions: luminescence, 4.5 h, higher = more signal, called active from +8 up or from −8 down;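 further: PC12 cells with 6xCRE LacZ reporter stimulated by forskolin 10 µM; beta-galactosidase reporter signal reflecting CREB driven transcription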
[6] = molecular target: Streptavidin (Streptomyces avidinii) (UniProt P22629); experiment: compounds binding control protein streptavidin – biophysical, small-molecule microarray, 635/667 nm fluorescence, artefact control for SMM compound annotation, primary screen (AID 1147); conditions: higher = more signal;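 further: signal reflects streptavidin binding to arrayed compounds as a control protein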
[7] = probe aInhba binding on compound microarray – biochemical, small-molecule microarray, 635/667 nm fluorescence, primary screen (AID 1148); conditions: higher = more signal;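 further: score merges 667nm spot fluorescence with signal-to-noise for antibody binding to printed compounds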
Torsin-1A (Homo sapiens) [8] = molecular target: Torsin-1A (Homo sapiens) (UniProt O14656); experiment: TOR1A wild-type binding on microarray – cell lysate, small-molecule microarray, lysate, 635/667 nm, primary screen (AID 1149); conditions: COS7 hTOR1A-WT lysate, 635 nm fluorescence, higher = more signal
Torsin-1A (Homo sapiens) [9] = molecular target: Torsin-1A (Homo sapiens) (UniProt O14656); experiment: torsin A mutant lysate binding on microarrays – cell lysate, small-molecule microarray, COS7 lysate, 635/667 nm fluorescence, primary screen (AID 1150); conditions: COS7 hTOR1A mutant lysate, 635 nm fluorescence, higher = more signal;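 further: score pools 667 nm emission and signal to noise measuring lysate protein binding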
[10] = tested on: Sonic hedgehog protein (Shh); experiment: Sonic hedgehog microarray binding compounds – biochemical, small-molecule microarray, 635/667 nm fluorescence, primary screen (AID 1151); conditions: 635 nm fluorescence, higher = more signal;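 further: Shh protein binding to compounds spotted on small-molecule microarray slides; score combines spot fluorescence intensity with signal-to-noise across triplicate slides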
[11] = optical density shifts of acrAB sulA E. coli – strain DRC41, OD650, 48 h, E. coli filamentation inducer project, primary screen (AID 1152); conditions: higher = more signal, called active from +8 up or from −8 down;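 further: E. coli MC1000 strain DRC41 lacking acrAB efflux pump and sulA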
[12] = probe aLefty1 binding on compound microarray – biochemical, small-molecule microarray, 635/667 nm fluorescence, primary screen (AID 1153); conditions: higher = more signal;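 further: score merges spot fluorescence with signal-to-noise ratio from the scanned slide images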
[13] = plasmodial surface anion channel blockers, osmotic lysis – cell-based, P. falciparum Indochina, OD700, 1 h, primary screen (AID 1154); conditions: P. falciparum Indochina infected RBC osmotic lysis, higher = more signal, called active from +8 up or from −8 down
[14] = plasmodial surface anion channel blockers, osmotic lysis – cell-based, P. falciparum Indochina, OD700, 2 h, primary screen (AID 1155);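 further: lysis reports solute entry through the parasite surface anion channel PSAC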; conditions: P. falciparum Indochina infected erythrocytes, higher = more signal, called active from +8 up or from −8 down
[15] = changes in parasitized red cell lysis, either direction – P. falciparum Indochina, OD700, 3 h, PSAC antagonist project, primary screen (AID 1156); conditions: P. falciparum-infected erythrocytes, osmotic lysis, higher = more signal, called active from +8 up or from −8 down
[16] = plasmodial surface anion channel blockers, osmotic lysis – cell-based, P. falciparum Indochina, OD700, 18 h, primary screen (AID 1157); conditions: P. falciparum Indochina infected erythrocytes, osmotic lysis OD700, 18 h; higher = more signal, called active from +8 up or from −8 down
[17] = S6 kinase pathway phospho-S6 level changes – cell-based, A549, cytoblot, luminescence, serum-stimulated, primary screen (AID 1158); conditions: 5 h, higher = more signal;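 further: serum-stimulated A549 lung adenocarcinoma cells; signal is phosphorylated S6 detected by cytoblot immunostaining with HRP secondary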
[18] = molecular target: NADPH oxidase 2 (Homo sapiens) (UniProt P04839); experiment: compounds shifting NOX2 Amplex Red fluorescence – cell-based, HEK293-NOX2, PMA-stimulated, NOX inhibitor project, primary screen (AID 1159); conditions: 45 min, higher = more signal, called active from +8 up or from −8 down; further: test concentration not given here
[19] = molecular target: NADPH oxidase 4 (Homo sapiens) (UniProt Q9NPH5); experiment: compounds shifting NOX4 Amplex Red fluorescence – cell-based, HEK293-NOX4, tetracycline-induced, NOX inhibitor project, primary screen (AID 1160); conditions: HEK293-NOX4, Amplex Red H2O2 fluorescence, 45 min; higher = more signal, called active from +8 up or from −8 down
[20] = molecular target: NADPH oxidase 5 (Homo sapiens) (UniProt Q96PH1); experiment: compounds shifting NOX5 Amplex Red fluorescence – cell-based, HEK293-NOX5, NOX inhibitor project, primary screen (AID 1161); conditions: HEK293-NOX5, ionomycin, 45 min, higher = more signal
Sequence of NADPH oxidase 5 (Homo sapiens) (Q96PH1 whole entry, looked up): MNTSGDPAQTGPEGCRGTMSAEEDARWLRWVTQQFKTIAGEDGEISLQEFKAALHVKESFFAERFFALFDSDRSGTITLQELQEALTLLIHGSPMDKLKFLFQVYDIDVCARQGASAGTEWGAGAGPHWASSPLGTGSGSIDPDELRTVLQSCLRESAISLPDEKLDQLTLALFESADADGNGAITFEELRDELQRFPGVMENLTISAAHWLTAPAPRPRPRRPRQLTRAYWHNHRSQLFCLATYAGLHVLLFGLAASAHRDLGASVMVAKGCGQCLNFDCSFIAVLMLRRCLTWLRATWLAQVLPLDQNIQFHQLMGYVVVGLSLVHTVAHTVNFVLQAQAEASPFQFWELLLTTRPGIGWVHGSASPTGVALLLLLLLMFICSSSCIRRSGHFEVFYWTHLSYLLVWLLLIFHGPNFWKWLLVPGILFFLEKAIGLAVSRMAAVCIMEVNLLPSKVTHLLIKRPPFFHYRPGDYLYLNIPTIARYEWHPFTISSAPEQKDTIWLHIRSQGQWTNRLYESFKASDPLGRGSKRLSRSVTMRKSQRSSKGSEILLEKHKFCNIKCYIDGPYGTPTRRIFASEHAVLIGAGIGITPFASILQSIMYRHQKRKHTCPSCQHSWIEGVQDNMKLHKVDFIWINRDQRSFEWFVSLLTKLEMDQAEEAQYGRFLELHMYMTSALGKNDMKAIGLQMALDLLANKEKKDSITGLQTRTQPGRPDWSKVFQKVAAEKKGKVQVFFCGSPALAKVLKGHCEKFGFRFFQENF

Sequence of Torsin-1A (Homo sapiens) (O14656 whole entry, looked up): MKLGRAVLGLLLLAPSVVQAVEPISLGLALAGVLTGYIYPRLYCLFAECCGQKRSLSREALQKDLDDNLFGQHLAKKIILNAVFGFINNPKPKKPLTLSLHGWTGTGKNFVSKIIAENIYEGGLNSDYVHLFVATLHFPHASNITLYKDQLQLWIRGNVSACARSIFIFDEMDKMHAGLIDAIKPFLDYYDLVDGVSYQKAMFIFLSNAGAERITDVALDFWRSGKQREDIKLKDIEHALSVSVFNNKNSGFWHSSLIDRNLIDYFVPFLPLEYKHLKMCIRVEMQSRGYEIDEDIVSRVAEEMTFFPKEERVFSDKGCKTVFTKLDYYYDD
Sequence of Streptavidin (Streptomyces avidinii) (P22629 whole entry, looked up): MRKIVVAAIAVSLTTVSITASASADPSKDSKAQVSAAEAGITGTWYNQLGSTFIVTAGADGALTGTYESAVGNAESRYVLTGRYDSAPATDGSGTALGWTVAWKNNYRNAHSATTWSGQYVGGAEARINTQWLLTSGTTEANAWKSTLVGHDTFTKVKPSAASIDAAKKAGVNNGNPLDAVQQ
Sequence of NADPH oxidase 2 (Homo sapiens) (P04839 whole entry, looked up): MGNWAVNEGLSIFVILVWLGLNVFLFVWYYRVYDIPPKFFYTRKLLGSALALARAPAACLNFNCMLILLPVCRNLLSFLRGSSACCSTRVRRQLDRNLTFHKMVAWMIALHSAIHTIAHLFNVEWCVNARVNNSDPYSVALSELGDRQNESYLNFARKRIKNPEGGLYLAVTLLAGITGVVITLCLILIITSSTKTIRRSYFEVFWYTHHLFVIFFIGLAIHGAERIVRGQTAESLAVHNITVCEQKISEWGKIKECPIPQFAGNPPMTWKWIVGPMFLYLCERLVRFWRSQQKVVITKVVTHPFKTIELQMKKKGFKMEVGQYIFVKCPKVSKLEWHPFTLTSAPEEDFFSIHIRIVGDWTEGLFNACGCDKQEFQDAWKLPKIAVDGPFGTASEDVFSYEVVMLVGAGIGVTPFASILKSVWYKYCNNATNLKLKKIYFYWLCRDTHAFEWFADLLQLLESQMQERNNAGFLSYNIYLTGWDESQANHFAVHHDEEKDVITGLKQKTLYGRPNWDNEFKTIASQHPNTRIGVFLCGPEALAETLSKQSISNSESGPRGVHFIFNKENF
Sequence of NADPH oxidase 4 (Homo sapiens) (Q9NPH5 whole entry, looked up): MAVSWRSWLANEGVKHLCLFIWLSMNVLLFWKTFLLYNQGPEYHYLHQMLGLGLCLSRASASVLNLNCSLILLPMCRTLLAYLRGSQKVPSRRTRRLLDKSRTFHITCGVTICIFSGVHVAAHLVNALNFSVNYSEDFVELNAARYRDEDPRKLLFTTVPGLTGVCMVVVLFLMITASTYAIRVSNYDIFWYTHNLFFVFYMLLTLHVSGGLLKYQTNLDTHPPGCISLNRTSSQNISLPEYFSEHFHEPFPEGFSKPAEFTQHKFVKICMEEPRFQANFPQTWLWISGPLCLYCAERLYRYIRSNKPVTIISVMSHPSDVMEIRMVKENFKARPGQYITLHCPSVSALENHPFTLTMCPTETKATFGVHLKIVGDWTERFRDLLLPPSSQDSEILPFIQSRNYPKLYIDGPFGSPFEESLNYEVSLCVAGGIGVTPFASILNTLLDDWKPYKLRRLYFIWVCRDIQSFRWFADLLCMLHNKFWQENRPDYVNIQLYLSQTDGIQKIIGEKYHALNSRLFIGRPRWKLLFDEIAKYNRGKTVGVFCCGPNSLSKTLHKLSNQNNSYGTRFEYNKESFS

Row | Compound | composite z-score [1] | z-score [2] | z-score [3] | z-score [4] | z-score [5] | composite z-score [6] | composite z-score [7] | composite z-score (Torsin-1A (Homo sapiens) [8]) | composite z-score (Torsin-1A (Homo sapiens) [9]) | composite z-score [10] | z-score [11] | composite z-score [12] | z-score [13] | z-score [14] | z-score [15] | z-score [16] | z-score [17] | z-score [18] | z-score [19] | z-score [20]
1 | COCC(=C=CC[C@H](O)c1ccccc1OCCO)CCO | 0.0821 | -0.231 (inactive) | -0.109 (inactive) | 2.48 (inactive) | 1.01 (inactive) | -0.193 | 0.115 | 0.871 | 0.542 | 1.09 | 0.0257 (inactive) | -0.206 | 2.69 (inactive) | -0.0718 (inactive) | -0.107 (inactive) | 0.0371 (inactive) | -0.509 | 0.281 (inactive) | 0.263 (inactive) | -0.397
2 | C=CCN(Cc1ccccc1)C(=O)C(c1cccs1)N(C(=O)/C=C\C(=O)O)c1ccc(CCOCCO)cc1 (stereo not given) | -0.913 | -0.0564 (inactive) | -1.75 (inactive) | -0.0737 (inactive) | -0.771 (inactive) | -1.82 | -0.133 | -2.08 | -2.48 | -0.595 | 1.61 (inactive) | -0.0538 | 1.51 (inactive) | -0.707 (inactive) | 0.189 (inactive) | -1.04 (inactive) | 1.77 | -0.108 (inactive) | -0.821 (inactive) | -0.58
3 | COCCCNC(=O)[C@@H]1c2ccccc2C(=O)N(Cc2ccccc2)[C@H]1c1ccc(CO)cc1 | 0.23 | 0.285 (inactive) | 0.397 (inactive) | 0.648 (inactive) | -1.01 (inactive) | 0.158 | 0.343 | 0.662 | 1.29 | 0.857 | -0.134 (inactive) | 0.603 | 0.481 (inactive) | -0.307 (inactive) | 0.239 (inactive) | 0.129 (inactive) | -0.0034 | -0.694 (inactive) | 0.572 (inactive) | -2.19
4 | COC(=O)C(CC#Cc1ccc2c(c1)[C@]1(C(=O)N2)[C@H](c2ccc(O)cc2)N2[C@H](c3ccccc3)[C@H](c3ccccc3)OC(=O)[C@H]2[C@@H]1C(=O)N1CCN(c2ncccn2)CC1)C(=O)OC | 0.131 | -2.25 (inactive) | -1.08 (inactive) | -0.644 (inactive) | -0.0048 (inactive) | 0.709 | 0.313 | 0.131 | 0.338 | 0.618 | 0.347 (inactive) | 0.027 | 5.42 (inactive) | 0.658 (inactive) | 1.93 (inactive) | 0.515 (inactive) | 0.355 | 1.91 (inactive) | 0.857 (inactive) | 1.54
5 | COC(=O)[C@H](Cc1ccccc1)N[C@H](/C=C/C1CC1)[C@@H](O)Cc1ccccc1 | -0.711 | -1.78 (inactive) | -0.555 (inactive) | 2.59 (inactive) | -1.23 (inactive) | -0.841 | -0.322 | -0.795 | -0.533 | -0.345 | 1.85 (inactive) | -0.235 | 0.786 (inactive) | -0.96 (inactive) | -0.868 (inactive) | -1.83 (inactive) | 2.14 | 0.455 (inactive) | 0.0154 (inactive) | -2.49
6 | CCCCC(=C=CC[C@@H](O)c1cccc(OCCO)c1)C[C@@H](O)c1ccccn1 | 0.252 | -0.19 (inactive) | -1.15 (inactive) | -0.102 (inactive) | 0.786 (inactive) | 1.5 | -0.0331 | 1.67 | 0.416 | 1.86 | 0.158 (inactive) | -0.147 | 14 (active) | 1.33 (inactive) | 0.375 (inactive) | 0.504 (inactive) | -0.0848 | -1.68 (inactive) | -0.544 (inactive) | -1.46
7 | COC(=O)[C@]1(CCC(=O)OC(C)(C)C)N=C(c2ccc(OCCCO)cc2)O[C@@H]1c1ccccc1 | -0.102 | -4.76 (inactive) | 0.314 (inactive) | 2.39 (inactive) | -0.0673 (inactive) | -0.98 | 0.154 | -0.927 | -0.343 | 0.169 | 0.687 (inactive) | 0.765 | 27.7 (active) | 27.2 (active) | 0.0027 (inactive) | 5.02 (inactive) | -0.406 | -1.93 (inactive) | 0.178 (inactive) | -1.16
8 | O=C1C2C=CC(C(O)c3ccc4c(c3)OCO4)N(Nc3ccc([N+](=O)[O-])cc3)C2C(=O)N1c1ccccc1 (stereo not given) | -0.0509 | -0.954 (inactive) | 0.105 (inactive) | -0.116 (inactive) | -0.222 (inactive) | 0.145 | -0.0178 | -0.0053 | 0.17 | -0.199 | -0.81 (inactive) | -0.101 | 18.1 (active) | 3.98 (inactive) | 1.4 (inactive) | 1.66 (inactive) | -0.363 | -1 (inactive) | -3.31 (inactive) | -2.1
